HTR5A inv ag: inverse agonist of human HTR5A in OPRM1-OPRD1 counter-screen | 340,000 tested, 0.083% active | HTR5A cell line, luminescence, inverse agonism | inhibition, % at 9.3 µM | P47898; in the data active = inhibition mostly above about 23%, no sharp cut-off; inactive = mostly below about 18%;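 also: 0% = cells with DMSO and 100% = no-cell wells with DMSO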
Target sequence (P47898 whole entry, looked up): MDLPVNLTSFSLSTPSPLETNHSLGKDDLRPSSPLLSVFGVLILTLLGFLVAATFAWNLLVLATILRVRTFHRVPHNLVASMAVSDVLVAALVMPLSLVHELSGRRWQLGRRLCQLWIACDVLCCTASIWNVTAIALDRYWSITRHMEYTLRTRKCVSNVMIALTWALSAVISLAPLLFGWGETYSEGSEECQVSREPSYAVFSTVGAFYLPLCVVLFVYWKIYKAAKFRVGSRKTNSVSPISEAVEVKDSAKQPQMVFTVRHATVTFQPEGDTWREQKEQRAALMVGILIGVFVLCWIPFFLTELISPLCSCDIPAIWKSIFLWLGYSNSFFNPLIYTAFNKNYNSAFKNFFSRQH
HTR5A ag: activates human HTR5A in OPRM1-OPRD1 agonist counter-screen. 340,000 tested, 0.61% active. P47898. activation, % at 9.3 µM. HTR5A agonist assay, luminescence, cell-based; in the data active = activation mostly above about 9.5%, no sharp cut-off; inactive = mostly below about 7.6%;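 also: 0% = cells with vehicle only and 100% = reference agonist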
OPRM1-OPRD1 inv: inverse agonist of human OPRM1-OPRD1 heterodimerization; AID 504357; cell-based MOR-DOR heterodimer luminescence, inverse agonism; inhibition, % at 9.3 µM; 340,000 tested, 0.21% active; P35372+P41143; in the data active = inhibition above about 22%, passing the limit was not always enough;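 also: 0% = cells with DMSO and 100% = wells without cells with DMSO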
OPRM1-OPRD1 ag: agonists of human mu-delta opioid receptor heterodimerization. 340,000 tested, 0.3% active. P35372+P41143. activation, % at 9.3 µM. cells, OPRM1-OPRD1 heterodimerization, luminescence; in the data active = activation above about 18%;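 also: 0% = vehicle-treated cells and 100% = reference agonist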
OPRM1-D1 inv cf: OPRM1-OPRD1 heterodimer inverse agonism, confirmation; inhibition, % at 9.3 µM; AID 504900; 580 tested, 20% active; shares compounds with OPRM1-OPRD1 inv; cells expressing OPRM1/OPRD1 heterodimer, luminescence; in the data active = inhibition above about 32%;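 also: 0% = cells with DMSO and 100% = wells lacking cells with DMSO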
HTR5A inv count: counter-screen for OPRM1-OPRD1 inverse agonists: human HTR5A inverse agonism; shares compounds with OPRM1-OPRD1 inv; HTR5A-expressing cells, luminescence; inhibition, % at 9.3 µM; 580 tested, under 10 active; AID 504914; call rule not given here;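 also: 0% = cells with DMSO and 100% = no-cell wells with DMSO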
The depositor's hits bear a star; i = inactive; . = no result given. A selection: hits, their analogues and other compounds. The true share with any hit is near 1.1%.

SMILES | HTR5A inv ag | HTR5A ag | OPRM1-OPRD1 inv | OPRM1-OPRD1 ag | OPRM1-D1 inv cf | HTR5A inv count
O=C(NNc1ccc(Cl)cc1)c1cccs1 | -9.6 | -1.7 | 49.5* | -9.7 | -15.5 | -6.8
Nc1ccc(C(=O)C(=O)c2ccc(N)cc2)cc1 | 2.2 | -0.6 | 12.6 | -2.3 | . | .
Cc1ccc2nc(N(CCCN(C)C)C(=O)c3ccc(S(=O)(=O)N4CCOCC4)cc3)sc2c1 | -4.3 | 1.4 | 20.6 | -3.9 | . | .
CCC(OC(=O)CN1C(=O)C(=O)c2ccccc21)C(=O)Nc1ccccc1OC (stereo not given) | 23.4* | -7.9 | 49.5* | -6.1 | 3.2 | -7.1
CCOc1ccc(S(=O)(=O)N(CC(=O)N/N=C/c2cccs2)c2ccc(C)cc2)cc1 | 14.6 | -5.6 | -35.7 | 5.7 | . | .
C=CCn1c(N)c(C(=O)Nc2cccc(C)c2)c2nc3ccccc3nc21 | -13.4 | 5.0 | 4.3 | -0.7 | . | .
CC(C)NC(=O)CN1C(=O)C(=O)c2ccccc21 | 8.4 | -3.2 | 46.8* | -9.4 | -57.6 | -163.4
O=C(CSc1nnc(-c2ccccc2F)o1)N1CCNC1=O | -15.3 | -0.4 | 6.7 | -1.7 | . | .
Cc1ccc(NNC(=O)C(=O)N2CCCCC2)cc1 | 2.8 | -0.8 | 27.9* | -5.4 | 3.3 | -5.8
CC(=O)CCC(=O)OCC(=O)c1ccc(C(F)(F)F)cc1 | 4.0 | 4.7 | 44.8* | -9.0 | -0.9 | 13.2
Cn1ccnc1Sc1cc(NCCCO)c([N+](=O)[O-])c2nonc12 | 27.2 | -6.3 | 37.0* | -7.1 | 3.8 | -1.7
CC(C)c1ccc(O)c(NC(=S)NC(=O)c2cccnc2)c1 | 30.3 | -10.9 | 42.7* | -7.7 | 32.1* | 27.1
CSc1nnc2c(n1)OC1(Nc3ccccc3-2)C(=O)Nc2ccccc21 (stereo not given) | -0.9 | -4.8 | 53.0* | -10.6 | -20.8 | -6.1
Cc1ccc(C(=O)COC(=O)CN2C(=O)C3CC=CCC3C2=O)cc1[N+](=O)[O-] (stereo not given) | 1.2 | -3.5 | 49.9* | -9.2 | 47.7* | 19.7
CNC1=C(N(C(C)=O)c2ccc(Br)cc2)C(=O)c2ccccc2C1=O | 9.0 | 1.8 | -30.2 | 6.2 | . | .
O=C(c1ccccc1N1CCOCC1)N1CCCC(Nc2ccc(F)cc2)C1 (stereo not given) | 8.7 | -3.9 | 10.3 | -2.0 | . | .
O=C(C[N+]1(CC#Cc2ccccc2)CCOCC1)c1ccc(Cl)cc1 | 5.1 | -1.8 | 33.5* | -6.1 | i | -13.8
Oc1[nH]c2ccccc2c1N=Nc1ccccc1 | -3.6 | 1.2 | 5.2 | -1.0 | . | .
CN1C(=O)C(O)(CC(=O)c2ccccc2O)c2cc(Br)ccc21 (stereo not given) | 2.6 | -0.9 | 67.5* | -13.3 | -153.0 | -33.7
COc1c(C(=O)Nc2nnc(C3CC3)s2)csc1Cl | -16.9 | 0.0 | 10.5 | -2.0 | . | .
CCn1c(SCC(=O)NNC(=O)c2ccc(OC)cc2)nnc1-c1cccnc1 | 17.1 | 1.3 | 9.9 | -1.8 | . | .
N#Cc1c(NC(=O)c2cnccn2)sc2c1CCCC2 | 7.1 | 1.4 | -0.6 | 0.1 | . | .
Cn1cc(C(=O)C(=O)NCCc2ccccc2)c2ccccc21 | 8.9 | -2.4 | 8.8 | -1.9 | . | .
CC1(C)CC(=O)CC(C2(O)C(=O)N(Cc3ccccc3)c3ccccc32)O1 (stereo not given) | 15.5 | -6.0 | 34.1* | -6.2 | 19.7 | 8.8
CC1CCN(CCCNC(=O)c2ccc3c(Cl)c4c(nc3c2)CCCC4)CC1 | 2.9 | -0.9 | 2.4 | -0.5 | . | .
SMILES | HTR5A inv ag | HTR5A ag | OPRM1-OPRD1 inv | OPRM1-OPRD1 ag | OPRM1-D1 inv cf | HTR5A inv count
Cc1ccc(C(=O)COC(=O)c2cnccn2)cc1[N+](=O)[O-] | 18.8* | -6.7 | 53.9* | -10.6 | 33.3* | 17.1
Cc1ccc2c(c1)C(=O)C(=O)N2CC(=O)OC(C)C | 23.4 | -9.2 | 54.5* | -9.7 | 9.8 | -0.8
CC1(C)CC(=O)C(C2(O)C(=O)Nc3ccccc32)CO1 (stereo not given) | 22.2* | -8.1 | 55.4* | -11.3 | -110.3 | -63.1
Cc1cc(C(=O)CSc2nc(N)cc(=O)[nH]2)c(C)n1CC1CCCO1 (stereo not given) | 5.8 | -1.5 | 10.8 | -2.2 | . | .
CCO[C@@H]1OC(C(=O)N2CCN(Cc3ccccc3)CC2)=C[C@H](c2ccc(C(F)(F)F)cc2)[C@H]1CCCO | 9.0 | -3.5 | -21.4 | 3.9 | . | .
Cc1ccc(S(=O)(=O)N=Nc2c(O)[nH]c3ccccc23)cc1 | 11.6 | -3.5 | 50.2* | -8.0 | 0.7 | 17.1
CC1(C)C(c2ccccc2)=NC(c2ccc(Br)cc2)N1O (stereo not given) | 35.9 | -0.5 | 46.5* | -8.9 | 12.4 | 5.3
Cc1c(C(=O)NC(=S)Nc2cccnc2)cccc1[N+](=O)[O-] | 30.6 | 0.2 | 34.9* | -6.5 | -201.2 | -39.1
Cc1cccc2c1N(CCOc1ccc(C(C)(C)C)cc1)C(=O)C2=O | 5.2 | -1.9 | 35.6* | -5.9 | -14.1 | -110.5
Cc1cccc(OCCSc2nc3ccccc3n2CCC(=O)O)c1 | -3.2 | 0.9 | 8.9 | -1.8 | . | .
COc1ccc(C(C#N)N2CCC(c3ccccc3)=N2)cc1 (stereo not given) | -0.3 | 0.1 | 10.1 | -2.2 | . | .
CC[C@]12C(=O)N(C)C[C@H]([C@@H]3C(=O)N(C)C(=O)[C@@H]31)N2C(=O)c1ccc(C)cc1 | 5.9 | -0.9 | 4.9 | -0.9 | . | .
Cc1nnc(C)c2c(C)n(-c3ccccc3N)c(C)c12 | 0.2 | -0.1 | -6.3 | 1.2 | . | .
Cc1ccc(C(=O)NCC(=O)OCC(=O)c2ccc(C)c([N+](=O)[O-])c2)cc1 | 7.4 | -2.6 | 51.0* | -9.9 | 42.4* | 19.2
CC(C(=O)OCC(=O)c1cccc([N+](=O)[O-])c1)N1C(=O)C2C3CCC(C3)C2C1=O (stereo not given) | 10.8 | -4.0 | 53.9* | -7.5 | 16.6 | 6.3
COc1ccc(C(=O)NCCCn2nc(C)cc2C)cc1S(=O)(=O)N1CCOCC1 | -23.3 | 3.4 | 3.7 | -0.6 | . | .
CCc1ccc2c(c1)C(=O)C(=O)N2CCS(=O)(=O)c1ccccc1 | 12.8 | -3.1 | 45.5* | -8.6 | -27.9 | -17.3
O=C1NC[C@@H](c2ccccc2)OC(=O)[C@@H](Cc2ccc(F)cc2)CC/C=C/C[C@@H]1CC(=O)N(CCO)Cc1ccccc1 | 10.0 | -6.4 | 33.5* | -5.8 | 8.6 | 25.7
CCC(C)N(C(=O)CSc1nnc(-c2cccs2)n1C1CC1)C1CCS(=O)(=O)C1 (stereo not given) | -45.6 | 4.0 | 18.3 | -3.4 | . | .
CCCc1nnc(NC(=S)Nc2ccccc2)s1 | 5.0 | -5.5 | -5.2 | 1.1 | . | .
CC(C)[C@H](NC(=O)N1c2ccccc2NC(=O)[C@@H]1C(C)C)C(=O)N[C@@H](Cc1c[nH]c2ccccc12)C(=O)O | -6.7 | -0.1 | 8.1 | -1.6 | . | .
Cc1ccc(NCN2C(=O)C(=O)c3ccccc32)nc1 | -13.4 | -5.1 | 70.0* | -13.8 | 59.0* | 16.9
O=c1cc(CN2CCN(S(=O)(=O)c3ccccc3)CC2)nc2ccc(Cl)cn12 | 20.2 | -8.3 | -2.1 | 0.5 | . | .
CC(C(=O)NCCc1ccc(Cl)cc1)n1c(=O)c2cccn2c2cccnc21 (stereo not given) | -13.4 | 3.6 | 7.0 | -1.4 | . | .
CS(=O)(=O)NNC(=O)Cn1nnc(-c2ccc(OCc3ccccc3Cl)cc2)n1 | 11.1 | -1.2 | 11.3 | -2.3 | . | .
O=C(Cc1ccccc1)NCC(=O)N/N=C/c1ccc(Cl)cc1 | -11.1 | -6.3 | 3.6 | -0.7 | . | .
CCCC(=O)N1CCN(Cc2ccc3c(c2)OCO3)CC1 | 6.0 | -1.8 | 1.3 | -0.2 | . | .
O=c1c(Cc2ccc(F)cc2)c(O)ccn1Cc1ccc(F)cc1 | 22.8 | 0.3 | 9.4 | -1.9 | . | .
Cn1nnc(NC(=S)NC(=O)c2ccco2)n1 | 20.0 | -6.1 | 24.0 | -5.4 | . | .
